According to PubChem BioAssay (NCI):
This is part of a sample that, as a whole, favours compounds with a hit. Of some 83,000 tested, about 20% had one in any assay.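 Cells were grown in 96-well plates and exposed to the test compound at a single concentration for 48 hours; results are reported as percent growth, with values below 10 considered active.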 A number with no mark means an inactive call. The source made the active and inactive calls.

Test system: PC-3 prostate
Assay: NCI-60 one-dose screen, 48 h (100 = growth as untreated, 0 = no growth, -100 = all killed)
Conditions: 10 µM unless noted

`COc1cc(-c2nc(-c3nc4cc(C(=O)c5ccccc5)ccc4[nH]3)cc3c2[nH]c2ccccc23)cc(OC)c1OC` was tested. Which growth did it give?
Its growth is 65.8%.

`COc1cc(C2=NOC(c3cc(OC)c(OC)c(OC)c3)C2)ccc1OCCCCOc1cc2c(cc1OC)C(=O)N1CCC[C@H]1C=N2` (some centres undefined) was tested. Which growth did it give?
The growth was -2.09% (active).

With `O=C(CCCCCCc1nc2ccc(Br)cc2[nH]1)NO` as the molecule, how does the growth read?
Its growth is 16.7%.

Which growth does the source give for `CCCCOc1ncnc2nc[nH]c12` here?
Its growth is 107%.

With `CC(C)=CCC[C@H](C)c1ccc(C)c2c1OCN(CCO)C2` as the molecule, how does the growth read?
Its growth is 76.9%.

For `O=C(Nc1cccc(Cl)c1)Nc1cc(C(F)(F)F)ccc1Cl`, which growth is on record?
Its growth is -3.53% (active).

`CCCCC(CCc1ccccn1)C(=O)c1ccccc1` (centres undefined) was tested. Which growth did it give?
Its growth is 98.2%.

How did the growth turn out when `Nc1cccc(S(=O)(=O)c2cccc(N)c2)c1` was run?
Its growth is 92%.

How did the growth turn out when `O=C(Nc1ccc2ncnc(Nc3ccc(F)c(Cl)c3)c2c1)c1cccs1` was run?
The growth was 62.8%.

Which growth does the source give for `O=[N+]([O-])c1ccccc1CN1CCCCC1` here?
Its growth is 91.6%.

How did the growth turn out when `COc1cc2c(cc1OCCCOc1cc3c(cc1OC)C(=O)N1CCC[C@H]1C=N3)C=CC(C)(C)O2` was run?
The growth was 78.9%.

`CCCCCCCCCC1=NC(C)(C)CN1C(C)(C)CO` was tested. Which growth did it give?
The growth was 83.8%.

With `COCCn1c(Nc2ccc(C(=O)NO)cc2)nc2ccccc21` as the molecule, how does the growth read?
The growth was 69.5%.

With `O=C(CSc1ccc(Cl)cc1)Nc1ccc(-c2nc3ccccc3s2)c(Cl)c1` as the molecule, how does the growth read?
Its growth is 30.9%.

For `COc1cc(/C=C2\C(=O)Nc3ccc(N(C)C)cc32)cc(OC)c1OC`, which growth is on record?
Its growth is 35%.

For `CC(C)(C)NC(=O)C(OC(=O)C1CCc2cc(F)ccc2O1)c1ccccc1Cl` (centres undefined), which growth is on record?
Its growth is 92.4%.

Which growth does the source give for `CSCCC1NC(=O)C(C(C)=Nc2ccccc2)=C1O` (centres undefined) here?
Its growth is 92.7%.

How did the growth turn out when `CC1(C)C2CCC(O)(C(=O)O)C1C2` (centres undefined) was run?
The growth was 94.9%.

With `COc1ccc(CCN2COc3c([C@@H](C)CCC=C(C)C)ccc(C)c3C2)cc1OC` as the molecule, how does the growth read?
Its growth is 47.6%.

Which growth does the source give for `COc1ccc(C(=O)C(CN(C)C)c2ccccc2)cc1` (centres undefined) here?
The growth was 52.4%.

`Oc1ccc(CCCCCCc2ccc(O)cc2)cc1` was tested. Which growth did it give?
Its growth is 57.9%.

Which growth does the source give for `c1ccc(C2=Nc3ccccc3SC2)cc1` here?
The growth was 66.4%.

`O=C(O)c1cn(-c2ccccc2)nc1-c1ccc(O)cc1` was tested. Which growth did it give?
Its growth is 91.2%.

How did the growth turn out when `COc1cc(/C=C/C(=O)c2c(C)nc3ccccc3c2C)ccc1OCCCOc1cc2c(cc1OC)C(=O)N1CCC[C@H]1C=N2` was run?
The growth was -15.9% (active).

`COc1ccc(Br)c2ccccc12` was tested. Which growth did it give?
Its growth is 102%.

With `CC(=O)c1cccc(Nc2ncnc3ccc(NC(=O)c4ccco4)cc23)c1` as the molecule, how does the growth read?
Its growth is 83.7%.

For `CCN(CC)c1ccc(C(=N)c2ccc(N(C)C)cc2)cc1`, which growth is on record?
The growth was 5.51% (active).

How did the growth turn out when `CCCCCCCCCCCCCCCCCC1=NC(C)(C)CN1C(C)(C)CO` was run?
Its growth is -1.05% (active).

With `COC(=O)c1ccc(NC(N)=NCCC(C)(C)c2ccc(C(F)(F)F)cc2)nc1` as the molecule, how does the growth read?
Its growth is 36%.

How did the growth turn out when `CCCCCCCCCCCC1=NC(C)(C)CN1C(C)(C)CO` was run?
Its growth is 54.9%.

How did the growth turn out when `CO[C@@]12[C@@H]3NC3CN1C1=C(C(=O)C(N)=C(C)C1=O)[C@@H]2COC(N)=O` (some centres undefined) was run?
Its growth is 41.8%.

`Cc1cc(NC(=O)c2ccc(N)cc2)ccc1N=Nc1ccc2cc(S(=O)(=O)O)cc(S(=O)(=O)O)c2c1` was tested. Which growth did it give?
Its growth is 85.6%.

How did the growth turn out when `CCCCCCCCCCCCCCCC1=NCC[N+]1(CCO)CCO` was run?
The growth was 32.1%.

Which growth does the source give for `CC1CN(CCCOC(=O)Nc2ccc(Cl)cc2)CCN1C(C)(C)C` (centres undefined) here?
Its growth is 90%.

How did the growth turn out when `O=c1c2sc3ccccc3c2nnn1-c1ccc(F)c(Cl)c1` was run?
Its growth is 54.8%.

How did the growth turn out when `Clc1ccccc1Nc1nnc(-c2ccncc2)s1` was run?
Its growth is 97.2%.

With `COc1cc2c(cc1I)-c1c(cc(OC)c(OC)c1OC)CC[C@@H]2NC(C)=O` as the molecule, how does the growth read?
The growth was 27.2%.

How did the growth turn out when `COC(=O)c1cc(Cl)cc([N+](=O)[O-])c1O` was run?
Its growth is 97.3%.

Which growth does the source give for `CCN(CC)c1ccc2nc3c4ccccc4c(=O)cc-3n(-c3ccccc3)c2c1` here?
The growth was 6.03% (active).
